High-throughput results: PubChem BioAssay, National Center for Advancing Translational Sciences (NCATS)
Giardia killer: Giardia lamblia killing | Giardia lamblia trophozoite viability | activity change, % at 7.66 µM, hits read low | actives 0.15% (n = 340,000) | AID 540267; in the data active means activity change below about -80%; inconclusive means between about -30% and that limit;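 further: parasites exposed to compound for two days anaerobically before the ATP read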
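Compounds were tested on trophozoites seeded at 100 cells/well and held 48 hrs at 37 deg C anaerobically. An ATP-based luminescent kit measured the remaining live cells.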
TDP1 cell noCPT: qHTS for Inhibitors of human tyrosyl-DNA phosphodiesterase 1 (TDP1): qHTS in cells in absence of CPT | DT40 Tdp1-/- hTDP1 cells, no CPT, ATP luminescence, 48 h | Potency, µM (highest dose often 46.2 µM), for inactives: top-dose activity change, negative = growth inhibition, actives largely listed as inhibitors | actives 15% (n = 420,000); further: potency means the concentration at half of the fitted maximal effect; nearly all actives have a fitted effect of over 55% in size
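A cellular qHTS used chicken DT40 cells lacking endogenous Tdp1 but carrying stably transfected human TDP1. Compounds were applied without camptothecin, and cell growth kinetics were judged by ATP-dependent luminescence after ≥48 hr.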
ELG1 DNA repair: blocks ELG1-dependent DNA repair in HEK293T cells. AID 504467. Potency, µM (series often up to 46.1 µM), without a hit: at the highest dose activity change, negative = inhibition, most hits filed as inhibitors. actives 2.3% (n = 330,000). HEK293T ELG1-luciferase reporter, luminescence, 16 h; DNA damage induced by 5-fluorouridine; further: potency means the concentration at half of the fitted maximal effect; nearly all actives have a fitted effect of over 55% in size
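Overnight (16 hr) co-exposure of 2,000 cells/well to 5-fluorouridine and compound at 37 °C preceded detection. Luciferase was quantified via ONE-Glo luminescence; loss of signal denotes inhibition.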
IL-1B inflam inh: inhibitors of inflammasome signaling (IL-1 beta secretion); activity change, % at 57.5 µM; actives 4.7% (n = 360,000); THP-1 LPS/ATP IL-1B secretion, AlphaLISA, 16 h; hits give low values; in the data active means activity change below about -50%; inconclusive means mostly about -30% to -49%
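Secreted IL-1B measured by AlphaLISA bead assay after 16 h compound exposure of THP-1 cells; compounds (final up to 57.5 uM) added 1 h before LPS (250 ng/mL) and ATP (1.25 mM) stimulation; lower signal means less secretion.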
DT40 TDP1 CPT: DT40-hTDP1 cell growth loss with CPT; Potency, µM (titrated, usually from 46.2 µM), for the others: at the highest dose activity change, negative = growth inhibition, most hits filed as inhibitors; AID 686979; chicken DT40 Tdp1-/-;hTDP1 cells + 20 nM CPT, ATP luminescence, 48 h; actives 12% (n = 420,000); further: potency means the concentration at half of the fitted maximal effect; nearly all actives have a fitted effect of over 55% in size
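Chicken DT40 Tdp1-/- cells complemented with human TDP1, 400 cells/well, exposed to compounds plus 20 nM camptothecin for at least 48 h at 37 C; viability read as ATP content by CellTiter-Glo luminescence.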
TDP1 block: blocks human tyrosyl-DNA phosphodiesterase 1. recombinant TDP1, AlphaScreen DNA substrate cleavage. Potency, µM (top dose mostly 130 µM), inactives show at the top dose activity change, negative = inhibition, actives largely listed as inhibitors. actives 0.28% (n = 350,000). AID 485290; further: potency means the concentration at half of the fitted maximal effect; nearly all actives have a fitted effect of over 40% in size
Target sequence (Q9NUW8 whole entry, looked up): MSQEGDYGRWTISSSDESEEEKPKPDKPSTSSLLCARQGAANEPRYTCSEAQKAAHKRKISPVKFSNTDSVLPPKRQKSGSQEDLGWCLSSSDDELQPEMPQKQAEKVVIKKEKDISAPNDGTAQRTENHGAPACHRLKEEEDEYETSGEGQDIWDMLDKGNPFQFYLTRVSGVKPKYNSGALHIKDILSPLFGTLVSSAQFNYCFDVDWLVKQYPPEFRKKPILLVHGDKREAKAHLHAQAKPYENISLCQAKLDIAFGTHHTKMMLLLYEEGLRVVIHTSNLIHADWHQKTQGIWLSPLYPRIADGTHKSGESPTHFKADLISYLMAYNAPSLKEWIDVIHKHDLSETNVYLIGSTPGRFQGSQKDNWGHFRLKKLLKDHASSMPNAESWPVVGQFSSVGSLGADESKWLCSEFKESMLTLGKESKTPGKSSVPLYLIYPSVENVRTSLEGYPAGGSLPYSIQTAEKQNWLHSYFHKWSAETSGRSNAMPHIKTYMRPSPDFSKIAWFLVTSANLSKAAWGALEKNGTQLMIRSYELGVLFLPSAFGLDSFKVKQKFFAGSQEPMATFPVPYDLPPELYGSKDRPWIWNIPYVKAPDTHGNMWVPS
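E. coli-derived human Tdp1, 1 nM final. Cpd preinc 15 min RT; substrate 15 nM final, 5 min RT; AS bead mix 10 ug/ml final, 10 min RT. Signal loss = tyrosine-FITC cleavage. No-enzyme wells = max signal.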
Starred values were filed as active, the others as inactive; ? = inconclusive; . = no result given; [ ] = another dose, or the depositor's remark. Most compounds without a hit are left out; they make up all but 19% or so of the library. Unless noted, the call rests on the fitted dose curve; in most records, active means well fitted curve in the direction sought with a large enough effect; inconclusive means small, poorly fitted or top-dose-only effect, or another doubt; inactive means no such curve, though single readings can be large; an effect the other way counts as inactive or inconclusive. On the % scale 0 is the no-effect control and ±100 the full control effect.

SMILES	Giardia killer	TDP1 cell noCPT	ELG1 DNA repair	IL-1B inflam inh	DT40 TDP1 CPT	TDP1 block
CN(C)c1ccc(N=O)cc1	.	5µM*	.	.	0.56µM*	12%
NCCCNCCCCNCCCNC(=O)Cc1ccc(O)cc1	.	.	.	.	.	7%[21 µM]
Cn1cccc1/C=C1/C(=O)NC(=O)N(Cc2ccc(F)cc2)C1=O	-22	9.2µM*	-13%	43	12µM*	.
COC(=O)C1=CO[C@@H](C)[C@@H]2CN3CC[C@]4(C(=O)Nc5c4ccc(OC)c5OC)[C@H]3C[C@H]12	.	-7%[9.04 µM]	.	.	8%[9.04 µM]	8%
Nc1c(C(=O)Nc2ccc(F)c(Cl)c2)sc2nc3c(cc12)N1CCC3CC1	.	.	.	.	.	2%
COc1ccc(NC(=O)C2(C)Cc3c(-c4ccc(N(C)C)cc4)ccnc3O2)cc1OC (stereo not given)	.	?	.	18	?	.
O=C1C2CCCN2C(c2cccs2)N1c1ccc(Cl)cc1 (stereo not given)	21	-12%	?	19	-6%	-3%
Clc1ccc2c(c1)C(c1ccccc1)=NCc1nncn1-2	.	-27%	.	.	1%	.
CNCC(N)C(=O)O (stereo not given)	.	.	.	.	.	28%
O=C(/C=C\c1ccc(Cl)cc1)N[C@@]12CCC(=O)[C@@H]3Oc4c(O)ccc5c4[C@@]31CCN(CC1CC1)[C@@H]2C5	.	?	.	.	?	4%
CCOc1ccc(NC(=O)c2cc3c(C)nn(-c4ccccc4)c3s2)cc1	.	10µM*	.	.	21µM*	.
O[C@@H]1[C@@H]2O[P@@](O)(=S)OC[C@H]2O[C@H]1n1cnc2cc(Cl)c(Cl)cc21	.	.	.	.	.	-6%
CCn1cc2nc(SCc3cc(C)ccc3C)n(Cc3ccc(OC)cc3)c(=O)c2n1	.	7.3µM*	.	.	10µM*	-3%
CC(C1=C(CCN(C)C)Cc2ccccc21)c1ccccn1 (stereo not given)	4	-6%	.	?	-26%	.
Cc1ccc(-c2cc(-c3ccc(C)cc3)[n+](-c3ccc(C(=O)[O-])cc3)c(-c3ccc(C)cc3)c2)cc1	-23	?	?	21	?	3%
CC(C)COP(=O)(c1ccc(N(C)C)cc1)C(Nc1ccccc1)c1ccccc1 (stereo not given)	-21	29µM*	-18%	-3	?	8%
CC(=O)O/C(=C1\CC2C3CC=C4CC(OC(C)=O)CCC4(C)C3CCC2(C)C1=O)C(F)(F)F (stereo not given)	-5	3.7µM*	.	33	4.6µM*	.
CC(C)(C)NC(=O)NC(=O)CN1CC=C(c2ccccc2)CC1	-12	13µM*	-7%	-5	16µM*	2%
CCOC(=O)c1ccc(NC(=O)C2C3C=CC(O3)C2C(=O)O)cc1 (stereo not given)	.	.	?	.	.	-1%
CC(C)CC(CN)CC(=O)O (stereo not given)	.	.	.	.	.	7%[56.1 µM]
COC(=O)c1ccc(N2C(=O)CC(N3CCC(n4c(=O)[nH]c5ccccc54)CC3)C2=O)cc1 (stereo not given)	16	-25%	-13%	-2	?	9%
O=c1c2ccccc2nc(/C=C/c2ccc([N+](=O)[O-])o2)n1-c1ccc(O)cc1	-85*	2.3µM*	?	-88*	2.3µM*	-2%
Nc1c(C(=O)Nc2ccc(Br)cc2F)sc2nc3c(cc12)N1CCC3CC1	.	.	.	.	.	-2%
Cn1cnc([N+](=O)[O-])c1Sc1ccc([N+](=O)[O-])cc1	-20	5.2µM*	?	-101*	3.7µM*	6%
